In PubChem BioAssay:
Activity calls are given as the source filed them. Unless noted, how the calls were made is not given here.

How the values were obtained:
[1] = compounds binding Alexa647 anti-His antibody – biochemical, small-molecule microarray, 635 nm fluorescence, artefact control for SMM control protein annotation, primary screen (AID 1128); settings: higher = more signal;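 further: score merges feature fluorescence with signal-to-noise for each printed compound spot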
[2] = tested on: Human papillomavirus type 1a E7 protein (residues 1-88); experiment: HPV1a E7 small-molecule binders, primary screen, biochemical, small-molecule microarray, residues 1-88, 635 nm (AID 1129); settings: small-molecule microarray binding, fluorescence 635 nm; higher = more signal
[3] = target: Focal adhesion kinase 1 (Homo sapiens) (UniProt Q05397); experiment: PTK2 protein binding on printed compound slides – biochemical, small-molecule microarray, 635/667 nm fluorescence, BSA, DTT, primary screen (AID 1130); settings: 635 nm fluorescence, higher = more signal;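 further: composite of spot emission at 667 nm and signal to noise over triplicate slides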
[4] = tested on: Fibrinogen (Alexa647-labelled); experiment: Alexa647-fibrinogen binding to printed small molecules – biochemical, small-molecule microarray, 635/667 nm fluorescence, artefact control for SMM control-protein annotation, profiling panel (AID 1131); settings: fibrinogen-A647 binding fluorescence, higher = more signal;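 further: z-score merges 667 nm fluorescence with per-spot signal-to-noise over triplicate slides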
[5] = target: Follistatin (Homo sapiens) (UniProt P19883); experiment: FST protein binding to printed compounds – biochemical, small-molecule microarray, 635/667 nm fluorescence, primary screen (AID 1132); settings: 635 nm fluorescence, higher = more signal
[6] = target: Fibroblast growth factor 2 (Homo sapiens) (UniProt P09038); experiment: basic fibroblast growth factor binding to printed compounds – biochemical, small-molecule microarray, 635/667 nm fluorescence, primary screen (AID 1133); settings: FGF2, fluorescence 635/667, higher = more signal
[7] = JC-1 mitochondrial potential readout, lung cancer cells – cell-based, A549, JC-1 fluorescence, basal, 24 h, 100 nL, profiling panel (AID 1138); settings: higher = more signal;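 further: A549 lung adenocarcinoma cells under basal conditions with no added stimulus; test concentration not given here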
[8] = tested on: Lefty1; experiment: Lefty1 protein binding to printed compounds – biochemical, small-molecule microarray, 635/667 nm fluorescence, primary screen (AID 1139); settings: fluorescence 635/667, higher = more signal
[9] = tested on: wheat germ agglutinin (Triticum aestivum), Alexa647-labelled; experiment: Alexa647-WGA lectin binding to printed small molecules – biochemical, small-molecule microarray, 635/667 nm fluorescence, artefact control for SMM control-protein annotation, profiling panel (AID 1140); settings: WGA-A647 binding, 635 nm fluorescence, higher = more signal;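 further: score merges 667 nm feature emission with signal to noise over triplicate slides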
[10] = target: Luciferin 4-monooxygenase (Photinus pyralis) (UniProt P08659); experiment: inhibition of purified Photinus pyralis luciferase – biochemical, luminescence, purified enzyme, 2006 set, primary screen (AID 1141); settings: purified firefly luciferase, SteadyGlo luminescence, 30 min; higher = more signal, called active from +8 up or from −8 down;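 further: cell-free assay with purified firefly luciferase at 100 ng per well in PBS; test concentration not given here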
[11] = tested on: Wnt5a (protein binding on small-molecule microarray); experiment: small molecules binding Wnt5a protein – biophysical, small-molecule microarray, 635/667 nm fluorescence, primary screen (AID 1142); settings: 635 nm fluorescence, higher = more signal;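 further: fluorescence read at 667 nm with signal to noise per printed feature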
[12] = ATP-based viability of Huh7 replicon cells – cell-based, CellTiter-Glo luminescence, basal, 48 h, cytotoxicity control for HCV replication inhibitor project, primary screen (AID 1143); settings: higher = more signal, called active from +8 up or from −8 down;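 further: Huh7 hepatoma cells carrying a hepatitis C replication reporter with no stimulus; test concentration not given here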
[13] = Pseudomonas biofilm growth suppression – PAO1 strain, BacTiter-Glo luminescence, LB-PBS, primary screen (AID 1144); settings: P. aeruginosa PAO1 biofilm, 12 h, higher = more signal
[14] = basal CRE-LacZ reporter activity in PC12 – cell-based, unstimulated, primary screen (AID 1145); settings: no forskolin, luminescence, 4.5 h, higher = more signal, called active from +8 up or from −8 down
[15] = forskolin-driven CRE-LacZ activity in PC12 – cell-based, CRE-LacZ reporter, forskolin-stimulated, primary screen (AID 1146); settings: luminescence, 4.5 h, higher = more signal, called active from +8 up or from −8 down;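 further: PC12 cells with 6xCRE LacZ reporter stimulated by forskolin 10 µM; beta-galactosidase reporter signal reflecting CREB driven transcription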
[16] = target: Streptavidin (Streptomyces avidinii) (UniProt P22629); experiment: compounds binding control protein streptavidin – biophysical, small-molecule microarray, 635/667 nm fluorescence, artefact control for SMM compound annotation, primary screen (AID 1147); settings: higher = more signal;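 further: signal reflects streptavidin binding to arrayed compounds as a control protein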
[17] = probe aInhba binding on compound microarray – biochemical, small-molecule microarray, 635/667 nm fluorescence, primary screen (AID 1148); settings: higher = more signal;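 further: score merges 667nm spot fluorescence with signal-to-noise for antibody binding to printed compounds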
[18] = target: Torsin-1A (Homo sapiens) (UniProt O14656); experiment: TOR1A wild-type binding on microarray – cell lysate, small-molecule microarray, lysate, 635/667 nm, primary screen (AID 1149); settings: COS7 hTOR1A-WT lysate, 635 nm fluorescence, higher = more signal
[19] = target: Torsin-1A (Homo sapiens) (UniProt O14656); experiment: torsin A mutant lysate binding on microarrays – cell lysate, small-molecule microarray, COS7 lysate, 635/667 nm fluorescence, primary screen (AID 1150); settings: COS7 hTOR1A mutant lysate, 635 nm fluorescence, higher = more signal;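 further: score pools 667 nm emission and signal to noise measuring lysate protein binding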
[20] = tested on: Sonic hedgehog protein (Shh); experiment: Sonic hedgehog microarray binding compounds – biochemical, small-molecule microarray, 635/667 nm fluorescence, primary screen (AID 1151); settings: 635 nm fluorescence, higher = more signal;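 further: Shh protein binding to compounds spotted on small-molecule microarray slides; score combines spot fluorescence intensity with signal-to-noise across triplicate slides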

Fibroblast growth factor 2 (Homo sapiens), sequence (P09038 whole entry, looked up): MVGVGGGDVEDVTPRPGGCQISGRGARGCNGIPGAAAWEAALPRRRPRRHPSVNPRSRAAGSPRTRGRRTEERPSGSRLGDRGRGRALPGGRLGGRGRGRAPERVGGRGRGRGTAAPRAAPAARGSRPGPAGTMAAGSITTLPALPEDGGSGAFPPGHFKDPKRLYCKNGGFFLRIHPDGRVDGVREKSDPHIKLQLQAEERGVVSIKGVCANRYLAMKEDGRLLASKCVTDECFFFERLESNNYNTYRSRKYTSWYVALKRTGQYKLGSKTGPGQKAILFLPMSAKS
Torsin-1A (Homo sapiens), sequence (O14656 whole entry, looked up): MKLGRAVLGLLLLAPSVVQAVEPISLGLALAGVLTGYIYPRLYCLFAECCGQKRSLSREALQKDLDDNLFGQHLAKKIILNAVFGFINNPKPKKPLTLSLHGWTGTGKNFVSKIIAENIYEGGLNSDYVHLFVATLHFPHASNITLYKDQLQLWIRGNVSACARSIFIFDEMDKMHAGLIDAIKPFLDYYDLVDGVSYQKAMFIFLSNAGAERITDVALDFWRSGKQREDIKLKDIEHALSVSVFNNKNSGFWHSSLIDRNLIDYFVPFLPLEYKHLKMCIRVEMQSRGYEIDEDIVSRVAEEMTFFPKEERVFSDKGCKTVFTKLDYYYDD
Luciferin 4-monooxygenase (Photinus pyralis), sequence (P08659 whole entry, looked up): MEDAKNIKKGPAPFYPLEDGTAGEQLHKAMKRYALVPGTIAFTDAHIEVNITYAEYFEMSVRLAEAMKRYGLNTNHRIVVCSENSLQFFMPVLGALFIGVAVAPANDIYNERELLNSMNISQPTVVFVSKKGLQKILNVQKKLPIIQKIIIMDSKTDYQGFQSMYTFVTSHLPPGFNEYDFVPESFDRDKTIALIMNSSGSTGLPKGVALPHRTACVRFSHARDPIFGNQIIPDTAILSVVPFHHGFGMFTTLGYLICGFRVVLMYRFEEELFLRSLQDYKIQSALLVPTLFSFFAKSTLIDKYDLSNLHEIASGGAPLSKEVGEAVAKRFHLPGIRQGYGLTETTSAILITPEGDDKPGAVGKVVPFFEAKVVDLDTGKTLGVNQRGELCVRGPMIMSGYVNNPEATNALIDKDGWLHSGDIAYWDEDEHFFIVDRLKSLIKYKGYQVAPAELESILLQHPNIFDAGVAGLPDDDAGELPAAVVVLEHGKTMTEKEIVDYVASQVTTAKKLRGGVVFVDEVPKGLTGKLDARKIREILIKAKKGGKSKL
Focal adhesion kinase 1 (Homo sapiens), sequence (Q05397 whole entry, looked up): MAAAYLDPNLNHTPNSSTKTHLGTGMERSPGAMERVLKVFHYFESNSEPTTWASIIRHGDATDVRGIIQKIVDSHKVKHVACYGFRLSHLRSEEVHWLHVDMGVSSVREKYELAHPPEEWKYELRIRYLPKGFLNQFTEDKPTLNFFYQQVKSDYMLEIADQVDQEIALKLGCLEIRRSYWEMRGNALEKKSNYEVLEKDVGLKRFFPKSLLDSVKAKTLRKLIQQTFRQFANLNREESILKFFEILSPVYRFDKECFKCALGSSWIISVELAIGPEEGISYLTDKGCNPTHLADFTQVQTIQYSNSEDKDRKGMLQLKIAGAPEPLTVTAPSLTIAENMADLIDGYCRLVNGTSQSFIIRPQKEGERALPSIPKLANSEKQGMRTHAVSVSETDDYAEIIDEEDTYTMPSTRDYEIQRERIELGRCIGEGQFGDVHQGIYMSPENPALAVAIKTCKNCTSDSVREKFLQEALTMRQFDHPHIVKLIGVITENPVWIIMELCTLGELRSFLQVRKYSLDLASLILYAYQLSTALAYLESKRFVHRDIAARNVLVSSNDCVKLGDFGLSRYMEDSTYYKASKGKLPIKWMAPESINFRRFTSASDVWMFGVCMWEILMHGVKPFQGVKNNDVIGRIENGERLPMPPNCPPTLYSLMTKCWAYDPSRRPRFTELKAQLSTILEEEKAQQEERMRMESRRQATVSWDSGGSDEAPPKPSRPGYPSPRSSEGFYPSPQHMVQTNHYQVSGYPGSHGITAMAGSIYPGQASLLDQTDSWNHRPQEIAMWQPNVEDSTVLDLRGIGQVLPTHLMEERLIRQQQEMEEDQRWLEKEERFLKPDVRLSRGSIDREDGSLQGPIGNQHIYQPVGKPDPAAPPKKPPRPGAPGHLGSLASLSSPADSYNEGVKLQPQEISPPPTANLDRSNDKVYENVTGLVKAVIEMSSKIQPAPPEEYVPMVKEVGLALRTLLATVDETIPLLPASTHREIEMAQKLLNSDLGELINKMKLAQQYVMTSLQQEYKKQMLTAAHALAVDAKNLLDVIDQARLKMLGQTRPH
Streptavidin (Streptomyces avidinii), sequence (P22629 whole entry, looked up): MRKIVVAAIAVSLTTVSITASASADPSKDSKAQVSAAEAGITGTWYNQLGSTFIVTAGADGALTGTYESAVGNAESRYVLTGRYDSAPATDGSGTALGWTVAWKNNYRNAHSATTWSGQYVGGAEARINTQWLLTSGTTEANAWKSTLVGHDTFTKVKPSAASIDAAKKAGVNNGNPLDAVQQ
Follistatin (Homo sapiens), sequence (P19883 whole entry, looked up): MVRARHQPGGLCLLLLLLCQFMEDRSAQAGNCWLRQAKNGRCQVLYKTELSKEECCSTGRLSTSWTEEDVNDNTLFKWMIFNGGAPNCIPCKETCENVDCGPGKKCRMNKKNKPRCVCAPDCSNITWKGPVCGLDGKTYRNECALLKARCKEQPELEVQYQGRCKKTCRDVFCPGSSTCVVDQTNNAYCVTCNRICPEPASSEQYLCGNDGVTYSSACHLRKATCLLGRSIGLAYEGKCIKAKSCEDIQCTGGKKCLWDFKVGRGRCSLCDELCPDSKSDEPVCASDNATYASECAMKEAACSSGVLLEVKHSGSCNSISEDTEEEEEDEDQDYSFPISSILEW

| Structure (SMILES) | composite z-score [1] | composite z-score [2] | composite z-score [3] | composite z-score [4] | composite z-score [5] | composite z-score [6] | z-score [7] | composite z-score [8] | composite z-score [9] | z-score [10] | composite z-score [11] | z-score [12] | z-score [13] | z-score [14] | z-score [15] | composite z-score [16] | composite z-score [17] | composite z-score [18] | composite z-score [19] | composite z-score [20] |
| --- | --- | --- | --- | --- | --- | --- | --- | --- | --- | --- | --- | --- | --- | --- | --- | --- | --- | --- | --- | --- |
| CN(C)C(=O)[C@@]1(CCC(=O)OC(C)(C)C)N=C(c2ccc(OCCCO)cc2)O[C@H]1c1ccccc1CN=[N+]=[N-] | 2.38 | 1.17 | 0.821 | 1.01 | 1.29 | 0.512 | 0.123 | -0.597 | 1.05 | -0.659 (inactive) | 0.281 | -0.292 (inactive) | -0.0794 (inactive) | 0.148 (inactive) | 0.27 (inactive) | 0.457 | 0.0857 | 0.946 | 1.99 | -0.733 |
| C=CCC(OC(C)=O)[C@@H]1[C@@H](N(Cc2ccc(-c3ccccc3)cc2)C(=O)Cc2ccc(F)cc2)c2cc(OCCCO)ccc2N1C(=O)Cc1ccc2ccccc2c1 (stereo not given in full) | -0.631 | -0.0842 | 0.318 | -0.198 | 0.305 | -0.0712 | 1.85 | -0.0639 | 0.139 | -1.2 (inactive) | 0.261 | 0.189 (inactive) | -0.59 (inactive) | 0.367 (inactive) | 0.997 (inactive) | 0.612 | 0.038 | -0.194 | -0.0043 | -0.0096 |
| COc1cc2c(cc1OC)CN(C(=O)[C@@H]1[C@H]3C(=O)O[C@H](c4ccccc4)[C@H](c4ccccc4)N3[C@H](c3ccc(O)cc3)[C@@]13C(=O)Nc1ccc(C#CCCO)cc13)CC2 | 0.388 | 0.989 | 0.584 | 0.876 | 1.11 | 1.24 | -1.2 | 0.945 | 0.7 | 0.372 (inactive) | 0.527 | 0.082 (inactive) | -0.403 (inactive) | -0.878 (inactive) | -0.231 (inactive) | 0.819 | -0.0493 | -0.0185 | 0.45 | 0.655 |
| CC(=O)NCCCC[C@@H]1NC(=O)[C@H]2C[C@@H](C(=O)NCCCCCNC(=O)CS)[C@@H](c3cccc(OCCO)c3)N2C1=O | 2.85 | 0.616 | 0.598 | 0.108 | 1.33 | 1.6 | 0.0396 | 0.157 | 0.29 | -1.36 (inactive) | -0.0417 | 0.321 (inactive) | -0.93 (inactive) | -0.13 (inactive) | 0.908 (inactive) | -0.155 | -0.128 | 0.498 | 0.092 | 1.74 |
| Cc1ccc(F)cc1S(=O)(=O)N[C@@H]1CCN(Cc2cccc3[nH]ccc23)C1 | 0.134 | 0.179 | -0.271 | -0.383 | 1.26 | 0.932 | 0.443 | 0.69 | -0.227 | -0.0287 (inactive) | 0.148 | -2.35 (inactive) | -0.0885 (inactive) | 1.13 (inactive) | -0.714 (inactive) | -0.0164 | 0.143 | 0.495 | 0.913 | 0.969 |
| COC(=O)[C@@]1(Cc2ccc(OC)cc2)[C@H]2c3cc(C(=O)N4CCCC4)n(Cc4ccc(S(C)(=O)=O)cc4)c3C[C@H]2CN1C(=O)c1ccccc1 | 0.486 | 1.26 | 0.721 | 0.996 | 0.0078 | -0.184 | 1.26 | -0.0956 | 0.479 | 0.922 (inactive) | 0.21 | -0.86 (inactive) | -0.0122 (inactive) | -0.185 (inactive) | -0.755 (inactive) | 1.73 | 0.102 | 0.272 | 0.422 | -1.12 |
| COC(=O)[C@@]1(Cc2ccccc2CN=[N+]=[N-])N=C(c2ccc(OCCCO)cc2)O[C@H]1c1ccccc1 | 2.5 | 0.942 | 0.32 | 0.191 | 1.21 | 0.255 | -0.734 | 0.143 | 0.255 | -2.03 (inactive) | 0.337 | -4.77 (inactive) | -1.09 (inactive) | 2.38 (inactive) | -0.923 (inactive) | -0.533 | 0.412 | 0.0213 | 0.925 | 0.381 |
| CC(C)(C)OC(=O)CC[C@]12N=C(c3ccc(OCCCO)cc3)O[C@H]1c1ccccc1N(Cc1ccccc1)C2=O | 1.6 | 1.13 | 0.56 | 0.758 | 1.35 | 1.4 | 3.04 | 0.457 | 0.477 | -2.2 (inactive) | 0.154 | -3.76 (inactive) | 1.18 (inactive) | 0.951 (inactive) | -0.746 (inactive) | -0.12 | 0.225 | 0.553 | 1.63 | 1.12 |
| CCOC(=O)C[C@H]1[C@H](OC(=O)c2ccccc2-c2ccccc2)[C@@H](NC(=O)c2ccccc2)c2cc(OCCCO)ccc2N1C(=O)c1ccccc1 | -0.356 | 0.558 | 0.59 | 0.847 | 0.378 | 0.673 | 0.629 | 0.292 | 0.0533 | 0.354 (inactive) | 0.309 | -0.208 (inactive) | 0.867 (inactive) | 2.38 (inactive) | 0.908 (inactive) | 0.19 | -0.157 | 0.0802 | 0.261 | 0.259 |
| CC1(C)C(=O)C(c2ccccc2)=C2CN3C(=O)N(CCc4ccccc4)C(=O)C3(Cc3ccc(F)cc3)C=C21 (stereo not given) | 1.47 | 0.324 | -0.104 | -0.402 | 0.0178 | -0.979 | -0.593 | -0.784 | 0.432 | 0.907 (inactive) | 0.198 | -1.86 (inactive) | -0.425 (inactive) | 0.587 (inactive) | -0.0536 (inactive) | 0.326 | 0.349 | -0.448 | 0.0142 | -1.41 |
